SMILES strings stand for the structures. Active and inactive are the calls of the source. How the source made its calls: active means hit-call score of the fitted dose curve at least 0.9, where 1 is the maximum; inactive means score below 0.9.

This passage reports outcome and AC50 results from PubChem BioAssay (EPA / NIEHS).

Read-out in the test: Intercellular Adhesion Molecule 1 (ICAM1), ICAM1 (gene 3383)
Put plainly: BSK_3C_ICAM1: BioMAP Diversity Plus: 3C Assay for Intercellular Adhesion Molecule 1 (ICAM1) Biomarker Activity (AID 2283003). The following applies: primary human endothelial cells (HUVEC); actives raise or lower the signal. As to the method: BSK_3C is a cell-based, multiplexed-readout assay that uses umbilical vein endothelium, a human vascular primary cell, with measurements taken at 24 hours after chemical dosing in a 96-well plate.BSK_3C_ICAM1 is an assay component measured in the BSK_3C assay. It measures ICAM-1 antibody related to regulation of gene expression using ELISA technology.Data from the assay component BSK_3C_ICAM1 was analyzed into 1 assay endpoint. This assay endpoint, BSK_3C_ICAM1, was analyzed with bidirectional fitting relative to DMSO as the negative control and baseline of activity. Using a type of binding reporter, gain or loss-of-signal activity can be used to understand changes in the signaling as they relate to the gene ICAM1. Furthermore, this assay endpoint can be referred to as a primary readout, because this assay has produced multiple assay endpoints where this one serves a signaling function. To generalize the intended target to other relatable targets, this assay endpoint is annotated to the cell adhesion molecules intended target family, where the subfamily is Immunoglobulin CAM.
The levels of cell surface (or secreted, indicated by the prefix "s") biomarker endpoints were measured by ELISA. Overt cytotoxicity to cells in confluent adherent cultures (all systems other than the BT system) was assessed by measuring total protein levels using sulforhodamine B (SRB) staining in parallel cultures at the time of biomarker measurements, indicated as SRB endpoints. For proliferation assays for adherent cell types, individual cell types are cultured at sub-confluence and relative cell numbers quantified by SRB staining at time points optimized for each system (48 h: 3C and CASM3C systems; 72 h: BT and HDF3CGF systems; 96 h: SAg system). SRB was performed by staining cells with 0.1% SRB after fixation with 10% TCA and reading wells at 560 nm.Viability and proliferation of PBMC (T cells) was quantified by Alamar Blue reduction for the SAg and BT systems. For PBMC viability (referred to as PBMC Cytotoxicity within the assay endpoint names), cells were plated (75,000/well in a 96-well plate) and then chemical samples added for 1 h before addition of activators, SEB and TSST-1 (20 ng/mL final concentration each). Cells were incubated for 90 h. Then, Alamar Blue (20 uL/well) (Invitrogen, Cat DAL1100) was added for 6 h, and the plates were read with a fluorescence microplate reader at 546/580 nm (excitation/emission). For PBMC proliferation, cells were plated and activated as above but incubated for only 16 h prior to addition of Alamar Blue. Plates were read after 6 h.
Turning to `CC(C)=CC1C(C(=O)OCc2coc(Cc3ccccc3)c2)C1(C)C` (stereo not given), the result was inactive.

Consider `CCOc1nc(C(Cl)(Cl)Cl)ns1`, for which the result was inactive.

For `COC(=O)NC(=S)Nc1ccccc1NC(=S)NC(=O)OC`, the result was inactive.

On to `O=P(O)(O)CCCl`, for which the outcome was inactive.

As to `CC1(C)CCC(=Cc2ccc(Cl)cc2)C1(O)Cn1cncn1` (stereo not given), the result was inactive.

A word on the AC50: it is the midpoint of the concentration-response curve, whichever way the signal moves. `OC(c1ccc(Cl)cc1)(c1ccc(Cl)cc1)C(Cl)(Cl)Cl`: the half-maximal activity concentration (AC50) was 29 µM (active).

For the compound `CCOP(=O)(OCC)Oc1nc(Cl)c(Cl)cc1Cl`, the result was inactive.

As to `CNC(=O)Oc1cccc2ccccc12`, the outcome was inactive.

In the case of `CSC(=O)c1c(C(F)F)nc(C(F)(F)F)c(C(=O)SC)c1CC(C)C`, the result was inactive.

As for `COCc1cnc(C2=NC(C)(C(C)C)C(=O)N2)c(C(=O)O)c1` (stereo not given), the outcome was inactive.

For `CCOc1cc(C(C)(C)C)ccc1C1COC(c2c(F)cccc2F)=N1` (stereo not given), the result was inactive.

Consider `CS(=O)(=O)c1ccc(C(=O)C2C(=O)CCCC2=O)c([N+](=O)[O-])c1`, for which the result was inactive.

`CCCC(=NOCC)C1=C(O)CC(CC(C)SCC)CC1=O` (stereo not given): the outcome was inactive.

Regarding `CCN(CC)C(=O)C(C)Oc1cccc2ccccc12` (stereo not given), the outcome was inactive.

As to `COC(=O)NS(=O)(=O)c1ccc(N)cc1`, the result was inactive.

On to `CCCCOCN(C(=O)CCl)c1c(CC)cccc1CC`, for which the AC50 is 32.2 µM (active).

For the compound `CC1(C)CON(Cc2ccccc2Cl)C1=O`, the outcome was inactive.

Turning to `CC(C)(C)C(=O)C(Oc1ccc(Cl)cc1)n1cncn1` (stereo not given), the result was inactive.

In the case of `CC1(C)C(C(=O)OC(C#N)c2cccc(Oc3ccccc3)c2)C1(C)C` (stereo not given), the result was inactive.

`COP(=O)(OC)O/C(C)=C/C(=O)N(C)C`: the outcome was inactive.

In the case of `COP(=S)(OC)SCn1nnc2ccccc2c1=O`, the outcome was inactive.

As for `CCCCC(O)(Cn1cncn1)c1ccc(Cl)cc1Cl` (stereo not given), the outcome was inactive.

Regarding `COC(=O)c1c(C(F)F)nc(C(F)(F)F)c(C2=NCCS2)c1CC(C)C`, the outcome was inactive.

In the case of `CN=C=S`, the outcome was inactive.

Consider `Nc1cnn(-c2ccccc2)c(=O)c1Cl`, for which the result was inactive.

For the compound `Clc1nc(Cl)nc(Nc2ccccc2Cl)n1`, the result was inactive.

As to `Cc1cnc(C2=NC(C)(C(C)C)C(=O)N2)c(C(=O)O)c1` (stereo not given), the result was inactive.

`Nc1c(Cl)c(F)nc(OCC(=O)O)c1Cl`: the result was inactive.

In the case of `N#Cc1c(Cl)cccc1Cl`, the outcome was inactive.

For `COCC(=O)N(c1c(C)cccc1C)C(C)C(=O)OC` (stereo not given), the outcome was inactive.

On to `COc1cc(Cl)c(OC)cc1Cl`, for which the outcome was inactive.

For `CCCCC(C#N)(Cn1cncn1)c1ccc(Cl)cc1` (stereo not given), the outcome was inactive.

On to `CCNC(=O)NC(=O)C(C#N)=NOC`, for which the result was inactive.

As for `O=C(Nc1ccccc1-c1ccc(Cl)cc1)c1cccnc1Cl`, the outcome was inactive.

`COC(=O)N(C(=O)N1CO[C@@]2(C(=O)OC)Cc3cc(Cl)ccc3C2=N1)c1ccc(OC(F)(F)F)cc1`: the result was inactive.

For `O=C1C2CC=CCC2C(=O)N1SC(Cl)(Cl)Cl` (stereo not given), the result was inactive.

For `CCN(CC)c1nc(C)cc(OP(=S)(OC)OC)n1`, the outcome was inactive.

Consider `CNC(=O)N(C)c1nnc(C(C)(C)C)s1`, for which the result was inactive.

Regarding `CC(C)N1C(=O)c2ccccc2NS1(=O)=O`, the result was inactive.

As for `CC(C)C1(C)N=C(c2ncccc2C(=O)O)NC1=O` (stereo not given), the result was inactive.
